This test in a line: small-molecule microarray binders of probe aShh, primary screen, biochemical, biotinylated probe, 635/667 nm fluorescence (AID 1114).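 Note: probe is biotin-labelled aShh protein from a stem cell growth factor screen; measures binding of labelled protein to compounds printed on the slide; score merges feature fluorescence at 667 nm with signal-to-noise.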 The conditions noted are these: higher = more signal.
In turn, `CS(=O)(=O)CCOC(=O)C1=CC(CCCO)=CC(c2ccc(CN3CCCC3)cc2)N(Cc2sc3ccccc3c2Cl)C=C1C(=O)OCCS(C)(=O)=O` (stereo not given) returned a composite z-score of 0.318.

In turn, `CCOc1cc(C(O)C2C=CC3C(=O)NC(=O)C3N2Nc2ccc(Cl)cc2Cl)ccc1O` (stereo not given) yielded a composite z-score of 0.0062.

In the case of `Cc1cc(C)c(C(O)C2C=CC3C(=O)N(c4ccccc4)C(=O)C3N2Nc2ccccc2F)c(C)c1` (stereo not given), the composite z-score worked out at 0.282.

Compound `CCOC(=O)C[C@H]1[C@H](OC(=O)Cc2ccc3c(c2)OCO3)[C@@H](NC(=O)c2ccc3ccccc3n2)c2cc(OCCCO)ccc2N1C(=O)c1ccccc1` came in with a composite z-score of -0.214.

Consider `NCCCCCNC(=O)[C@@H]1C[C@@H]2C(=O)N[C@@H](CCCCN)C(=O)N2[C@@H]1c1ccc(O)cc1`, for which the composite z-score came out at 0.246.

In the case of `O=C(C1N=C(c2ccc(OCCCO)cc2)N(c2ccccc2)O1)N1CCCCC1` (stereo not given), the composite z-score was -0.229.

Compound `C=CCC(OC(C)=O)[C@@H]1[C@@H](N(Cc2ccc(-c3ccccc3)cc2)C(=O)c2ccc(-c3ccccc3)cc2)c2cc(OCCCO)ccc2N1C(=O)c1ccc2ccccc2c1` (stereo not given in full) showed a composite z-score of 0.0141.

Compound `CCCC[C@@H](O)C1=C(COC)C[C@H]2C(=O)N(Cc3ccccc3)C(=O)[C@H]2[C@H]1CO` returned a composite z-score of -0.345.

`COc1ccc(CCNC(=O)[C@@]2(Sc3ccc(C)cc3)CC(=O)N(Cc3ccccc3C(F)(F)F)[C@@H]2c2ccc(CO)cc2I)cc1`: the composite z-score is -0.0849.

Compound `CCC#CCN(Cc1ccccc1Br)[C@H](/C=C/C1CC1)[C@@H](O)Cc1ccccc1` came in with a composite z-score of -0.214.

In turn, `NCCCCCNC(=O)[C@H]1C[C@H]2C(=O)N3CCC[C@H]3C(=O)N2[C@H]1c1cccc(OCCO)c1` gave a composite z-score of 0.14.

In turn, `CC(C)[Si](C#CCCCC#N)(O[C@H](c1ccccc1)c1cn(Cc2ccccc2)nn1)C(C)C` registered a composite z-score of 0.0469.

Turning to `CC(C)N1CC=CC23O[C@@H]4C=CCCOC(=O)C4[C@H]2C(=O)N(CCCO)[C@@H]3C1=O` (stereo not given in full), the composite z-score is -0.0769.

On to `[N-]=[N+]=Nc1ccccc1C[C@]1(C(=O)NCC(O)CO)COC(c2ccc(OCCCO)cc2)=N1` (stereo not given in full), for which the composite z-score came out at 0.275.

Consider `COCC(=C=CC[C@H](O)c1ccc(CO)o1)CCO`, for which the composite z-score is -0.0119.

Regarding `CC(C)C(CO)N1C(=O)[C@@H]2[C@H]3C(=O)OCC=C[C@H]3OC23C=CCN(c2ccc(Cl)cc2)C(=O)[C@@H]13` (stereo not given in full), the composite z-score stood at 0.0278.

For `COc1ccc([Si](C)(C)[C@H]2[C@H](CC(=O)N3Cc4ccccc4C[C@H]3CO)O[C@@]3(C(=O)N(Cc4ccc(N5CCOC5=O)cc4)c4ccccc43)[C@@H]2C)cc1`, the composite z-score is -0.0769.

Compound `CCCC[C@@H](O)C1=C(COc2ccccc2)C[C@H]2C(=O)N(Cc3ccccc3)C(=O)[C@H]2[C@H]1CO` yielded a composite z-score of -0.214.

Consider `C[C@@H]1NC(=O)[C@@H](Cc2ccccc2)NC(=O)[C@@]23C(=O)N[C@@H](Cc4ccccc4)C2[C@H](C)[C@@]2(C)O[C@H]2C3/C=C/C/C=C\CNC1=O` (stereo not given in full), for which the composite z-score was -0.0471.

In the case of `[N-]=[N+]=Nc1ccccc1C[C@]1(C(=O)NCCN2CCOCC2)COC(c2ccc(OCCCO)cc2)=N1`, the composite z-score was -0.221.

For `CC(C)C(CO)N1C(=O)[C@@H]2C3C(=O)OCCC/C=C\[C@H]3OC23C=CCN(c2ccc4ccccc4c2)C(=O)[C@@H]13` (stereo not given in full), the composite z-score was -0.0822.

In the case of `C=C(/C(=C/C[C@H](OC(=O)c1ccncc1)c1ccc(CO)o1)c1cnc2ccccc2c1)C(C)C`, the composite z-score was -0.15.

`C=CCOC(=O)[C@@H]1[C@H]2C(=O)O[C@H](c3ccccc3)[C@H](c3ccccc3)N2[C@H](c2ccc(OCCOC(=O)[C@@H]3C[C@@H]4C(=O)N[C@@H](CCCC[N+](C)(C)C)C(=O)N4[C@@H]3c3ccc(O)cc3)cc2)[C@@]12C(=O)Nc1ccc(I)cc12` had a composite z-score of 0.614.

`CCCCC(O)C1C=CC2C(=O)N(C)C(=O)C2N1N(c1ccccc1)c1ccccc1` (stereo not given) gave a composite z-score of 0.393.

Compound `CCCC=C(CCC)[C@@H](NC(=O)c1cccs1)c1ccc(C(=O)OC)cc1` displayed a composite z-score of 2.03.

For the compound `Cc1ccccc1C(O)C1C=CC2C(=O)NC(=O)C2N1Nc1ccccn1` (stereo not given), the composite z-score was -0.349.

As to `C=CCNC(=O)[C@@H]1[C@H]2C(=O)O[C@H](c3ccccc3)[C@H](c3ccccc3)N2[C@H](c2ccccc2OCCO)[C@@]12C(=O)N(C(=O)OCCOC)c1ccc(C#CC3(O)CCCCCC3)cc12`, the composite z-score was -0.0035.

Regarding `CCCNC(=O)[C@@H]1c2ccccc2C(=O)N(Cc2ccc(OC(F)(F)F)cc2)[C@H]1c1ccc(CO)cc1`, the composite z-score amounted to 0.292.

`CCCNC(=O)[C@@]1(C)c2ccccc2C(=O)N(c2ccc(C)cn2)[C@H]1c1ccc(CO)cc1` yielded a composite z-score of -0.291.

In turn, `COc1cc2c(cc1O)C(c1ccc(CN3CCCC3)cc1)N(Cc1cc3c(cc1Br)OCO3)CC2` (stereo not given) showed a composite z-score of -0.2.

The values are drawn from PubChem BioAssay.
